From PubChem BioAssay (Tox21)
“And” between values parts separate entries of the source, which are not always exact repeats. Identical values can stand only once. Results filed as inconclusive are left out. A structure can be active in one record and inactive in another. The source made the active and inactive calls. Unless noted, calls follow the shape of the dose curve; as a rule, active = well fitted curve in the direction sought with a large enough effect in the repeat runs; inconclusive = weak or mixed curves; inactive = no such curve, though single readings can be large; an effect the other way counts as inactive or inconclusive.

Legend:
[1] = target: Retinoic acid receptor RXR-alpha (Homo sapiens) (UniProt P19793); experiment: qHTS assay to identify small molecule agonists of the RXR signaling pathway (AID 1159527; calls by dose curve; also: nearly all actives have a fitted effect of over 35% in size; also: potency is read from the fitted curve at half-maximal effect)
Chain of Retinoic acid receptor RXR-alpha (Homo sapiens) (P19793 whole entry, looked up): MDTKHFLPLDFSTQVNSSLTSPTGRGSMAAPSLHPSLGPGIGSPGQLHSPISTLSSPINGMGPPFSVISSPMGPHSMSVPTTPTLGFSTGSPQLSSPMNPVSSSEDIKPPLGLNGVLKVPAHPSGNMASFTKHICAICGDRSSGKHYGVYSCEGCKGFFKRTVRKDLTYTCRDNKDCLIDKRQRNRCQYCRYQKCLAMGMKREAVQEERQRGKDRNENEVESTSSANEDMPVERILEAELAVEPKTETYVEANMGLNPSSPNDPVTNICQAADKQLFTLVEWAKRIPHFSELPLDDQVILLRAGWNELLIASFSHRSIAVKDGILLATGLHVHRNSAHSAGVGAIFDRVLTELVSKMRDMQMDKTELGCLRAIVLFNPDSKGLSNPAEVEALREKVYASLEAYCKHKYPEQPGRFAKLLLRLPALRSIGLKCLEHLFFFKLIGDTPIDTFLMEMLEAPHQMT
How it was run: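 Cells plated at 2,000/well, rested 5 hr at 37 C, pin-dosed with DMSO compound solutions, incubated 16 hr, then loaded with B/G FRET substrate for 2 hr at RT before dual-emission fluorescence reading.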

[2] = qHTS assay to identify small molecule agonists of the RXR signaling pathway - cell viability counter screen (AID 1159529); also: nearly all actives have a fitted effect of over 50% in size; also: potency is read from the fitted curve at half-maximal effect
How it was run: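 Steps: seed RXR-alpha-UAS-bla HEK 293T cells in assay medium containing 2% charcoal-stripped FBS; incubate 5 hr; add compounds in DMSO; incubate 16 hr at 37 C; after the bla read, add CellTiter-Glo and read luminescence at 30 min.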

[3] = qHTS assay to identify small molecule antagonists of the retinoid acid receptor (RAR) signaling pathway - cell viability counter screen (AID 1159551); also: nearly all actives have a fitted effect of over 35% in size
How it was run: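 In this counter screen, the RARE-luciferase line C3RL4 was exposed for 6 h at 37 C and 5% CO2 to compounds with retinol at 1 uM final. Cellular ATP, read by luminescence, served as the viability measure.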

[4] = qHTS assay to identify small molecule antagonists of the estrogen related receptor (ERR) signaling pathway from Tox21 library - cell viability counter screen (AID 1224834); also: nearly all actives have a fitted effect of over 30% in size; also: potency is read from the fitted curve at half-maximal effect
How it was run: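 Counter screen run in ERR cells (2,000 cells/well): cells pre-incubated 6 h, then treated with compounds for 17.5 h at 37 C. Fluorescence was read 30 min after CellTiter-Fluor addition.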

[5] = target: Luciferin 4-monooxygenase (Photinus pyralis) (UniProt P08659); experiment: qHTS assay to identify small molecule inhibitors of firefly luciferase (AID 1224835); also: nearly all actives have a fitted effect of over 25% in size; also: potency is read from the fitted curve at half-maximal effect
Chain of Luciferin 4-monooxygenase (Photinus pyralis) (P08659 whole entry, looked up): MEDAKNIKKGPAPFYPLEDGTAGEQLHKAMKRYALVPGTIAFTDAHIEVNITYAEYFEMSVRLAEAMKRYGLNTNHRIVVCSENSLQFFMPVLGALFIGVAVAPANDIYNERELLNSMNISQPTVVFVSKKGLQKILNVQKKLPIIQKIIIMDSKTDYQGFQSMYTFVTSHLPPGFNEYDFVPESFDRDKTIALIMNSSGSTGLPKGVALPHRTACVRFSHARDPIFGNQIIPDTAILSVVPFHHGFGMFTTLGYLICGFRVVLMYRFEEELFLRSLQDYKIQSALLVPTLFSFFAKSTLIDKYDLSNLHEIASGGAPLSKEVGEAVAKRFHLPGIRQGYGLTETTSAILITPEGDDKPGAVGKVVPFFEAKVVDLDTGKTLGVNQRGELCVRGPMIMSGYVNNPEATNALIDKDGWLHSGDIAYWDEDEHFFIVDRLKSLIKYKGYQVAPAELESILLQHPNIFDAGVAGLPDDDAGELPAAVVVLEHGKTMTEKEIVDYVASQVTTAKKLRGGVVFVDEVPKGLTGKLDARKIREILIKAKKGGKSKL
How it was run: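 Biochemical qHTS: compounds run as interplate titrations against purified firefly enzyme, with D-luciferin and ATP each at its KM concentration. Light output recorded by CCD imaging.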

[6] = qHTS assay to identify small molecule agonists of the constitutive androstane receptor (CAR) signaling pathway - cell viability counter screen (AID 1224836); also: nearly all actives have a fitted effect of over 45% in size; also: potency is read from the fitted curve at half-maximal effect
How it was run: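 Cells were seeded and incubated 4 hrs. Compounds were added across 15 concentrations together with PK11195 at 0.75 uM final. Plates were incubated 23 hrs at 37 C. CellTiter-Fluor was added and fluorescence measured.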

[7] = qHTS assay to identify small molecule antagonists of the constitutive androstane receptor (CAR) signaling pathway - cell viability counter screen (AID 1224837); also: nearly all actives have a fitted effect of over 45% in size; also: potency is read from the fitted curve at half-maximal effect
How it was run: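 CITCO at 50 nM final was added alongside compounds (15 concentrations) to double-stable hCAR/CYP2B6-2.2kb HepG2 cells. Following 23 hr at 37 C, cell viability was quantified by CellTiter-Fluor fluorescence intensity.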

[8] = target: Nuclear receptor subfamily 1 group I member 3 (Homo sapiens) (UniProt Q14994); experiment: qHTS assay to identify small molecule antagonists of the constitutive androstane receptor (CAR) signaling pathway (AID 1224838); also: nearly all actives have a fitted effect of over 40% in size; also: potency is read from the fitted curve at half-maximal effect
Chain of Nuclear receptor subfamily 1 group I member 3 (Homo sapiens) (Q14994 whole entry, looked up): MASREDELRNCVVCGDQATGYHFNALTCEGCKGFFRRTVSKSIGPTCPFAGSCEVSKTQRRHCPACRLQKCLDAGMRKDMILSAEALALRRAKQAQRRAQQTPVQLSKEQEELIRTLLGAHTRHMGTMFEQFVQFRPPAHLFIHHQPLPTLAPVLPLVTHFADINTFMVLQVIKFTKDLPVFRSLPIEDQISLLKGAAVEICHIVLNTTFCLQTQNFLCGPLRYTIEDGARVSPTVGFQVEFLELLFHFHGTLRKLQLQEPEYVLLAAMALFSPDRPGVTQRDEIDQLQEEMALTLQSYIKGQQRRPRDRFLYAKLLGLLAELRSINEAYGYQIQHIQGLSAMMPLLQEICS
How it was run: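 Inhibition of CITCO-driven (50 nM final) CYP2B6 reporter expression is measured in HepG2 cells stably carrying hCAR. Fifteen compound concentrations are applied for 24 h at 37 C, followed by luciferase luminescence.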

[9] = qHTS assay to identify small molecule antagonists of the estrogen related receptor signaling pathway with the pleiotropic PPARgamma coactivator (PGC) from Tox21 10K library - cell viability counter screen (AID 1224840; active = well fitted cell-killing curve with a large enough effect in the repeat runs, not every such curve was filed as active; also: nearly all actives have a fitted effect of over 40% in size; also: potency is read from the fitted curve at half-maximal effect)
How it was run: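 Readout: fluorescence intensity from CellTiter-Fluor after 30 min at 37 C/5% CO2. Preceded by 17.5 h treatment of PGC/ERR cells with DMSO-dissolved compounds, added 6 h post-seeding.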

[10] = qHTS assay to identify small molecule antagonists of the retinoic acid receptor (RAR) signaling pathway (AID 1159552; also: nearly all actives have a fitted effect of over 50% in size)
How it was run: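 Retinol at 1 uM final stimulated RARE-luciferase expression in C3RL4 cells exposed to test compounds for 6 hr at 37 C. Reduced luminescence, read 30 min after detection reagent, indicated pathway antagonism.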

[11] = qHTS assay to identify small molecule agonists of the retinoic acid receptor (RAR) signaling pathway (AID 1159553); also: potency is read from the fitted curve at half-maximal effect
How it was run: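 In this cell-based screen, 1,000 C3RL4 cells per well were cultured overnight, dosed with test chemicals in DMSO for 6 hr, and assessed for RARE luciferase luminescence.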

[12] = qHTS assay to identify small molecule antagonists of the estrogen related receptor (ERR) signaling pathway - cell viability counter screen (AID 1224818); also: series mostly up to about 46 µM
How it was run: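 Viability of ERR cells, CellTiter-Fluor fluorescence; 17.5 h compound exposure at 37 C, DMSO vehicle; 30 min reagent incubation at 37 C/5% CO2.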

[13] = qHTS assay to identify small molecule antagonists of the estrogen related receptor signaling pathway with the pleiotropic PPARgamma coactivator (PGC) cell viability counter screen (AID 1224822; also: series mostly up to about 46 µM)
How it was run: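 17.5 h compound treatment of PGC/ERR cells at 37 C; readout CellTiter-Fluor fluorescence; run alongside the PGC/ERR antagonist screen to flag cytotoxic compounds.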

[14] = qHTS assay to identify small molecule antagonists of the estrogen related receptor signaling pathway with the pleiotropic PPARgamma coactivator (PGC) from Tox21 10K library (AID 1224841; call rule not given here; also: actives are mostly falling curves and most rising ones were filed inactive; nearly all actives have a fitted effect of over 50% in size; also: potency is read from the fitted curve at half-maximal effect)
How it was run: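 One-Glo luminescence, measured after half an hour at room temperature, quantified reporter output of PGC/ERR cells. These had been plated at 2,000 per well, incubated 6 h, dosed with compounds in DMSO, then kept 18 h at 37 C.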

[15] = qHTS assay to identify small molecule agonists of the estrogen related receptor (ERR) signaling pathway (AID 1224820)
How it was run: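 Following a 6 h settling period, 2,000 ERR cells per well receive DMSO-dissolved compounds by pin tool and incubate 18 h at 37 C; agonist activity is scored from One-Glo luminescence read 30 min post-addition.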

[16] = system: estrogen-related receptor alpha (ERRalpha) with PGC-1alpha coactivator, human; experiment: qHTS assay to identify small molecule antagonists of the estrogen related receptor signaling pathway with the pleiotropic PPARgamma coactivator (PGC) (AID 1224821; calls by dose curve;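 also: series mostly up to about 46 µM; lower luminescence signal means antagonism of PGC/ERR signalling; nearly all actives have a fitted effect of over 50% in size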)
How it was run: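 Screening used NTP's PGC/ERR cells, dosed via pin tool with compound in DMSO alongside positive and negative controls. After 18 h at 37 C, One-Glo reagent sat 30 min at room temperature before luminescence detection.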

[17] = qHTS assay to identify small molecule agonists of the estrogen related receptor signaling pathway with the pleiotropic PPARgamma coactivator (PGC) (AID 1224823)
How it was run: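 In this quantitative high-throughput screen, an 18 h, 37 C treatment of PGC/ERR cells with compounds in DMSO preceded a One-Glo luminescence read taken after 30 min at room temperature.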

[18] = qHTS assay to identify small molecule agonists of the estrogen related receptor signaling pathway with the pleiotropic PPARgamma coactivator (PGC) from Tox21 10K library (AID 1224842); also: nearly all actives have a fitted effect of over 15% in size; also: potency is read from the fitted curve at half-maximal effect
How it was run: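 PGC/ERR reporter cell line, 2,000 cells per well, incubated 6 h at 37 C before 23 nL compound in DMSO was added. After 18 h at 37 C, One-Glo luminescence read following 30 min at room temperature.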

[19] = target: Nuclear receptor subfamily 1 group I member 3 (Homo sapiens) (UniProt Q14994); experiment: qHTS assay to identify small molecule agonists of the constitutive androstane receptor (CAR) signaling pathway (AID 1224839); also: nearly all actives have a fitted effect of over 15% in size; also: potency is read from the fitted curve at half-maximal effect
How it was run: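 Cells were plated and incubated 4 hrs, then dosed with compounds at 15 concentrations. PK11195 was added to 0.75 uM final. After 24 hrs at 37 C, luciferase luminescence was measured.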

Measured: Potency

c1ccc2c(c1)c1cccc3ccc4cccc2c4c31
inactive: [2] | [3] | [4] | [5] | [6] | [7] | [8] | [9]
43.4 µM (active) and inactive: [1]

CN(C)c1nc(N(C)C)nc(N(C)C)n1
not listed: [3] | [14] | [15] | [16] | [17] | [18] | [19]
inactive: all other assays above

O=[N+]([O-])c1ccc2c(c1)Cc1ccccc1-2
not listed: [3] | [12] | [13] | [15] | [16] | [17] | [18] | [19]
inactive: all other assays above

CCCCc1oc2ccccc2c1C(=O)c1cc(I)c(OCCN(CC)CC)c(I)c1
active: [2] 12.4 µM and 16.9 µM | [4] 48.9 µM and 29.8 µM | [7] 43.6 µM | [9] 43.6 µM
inactive: [1] | [15] | [16] | [17] | [5] | [14] | [18]

CCCCCCCCCC(=O)OC
not listed: [3] | [12] | [13] | [14] | [15] | [16] | [17] | [18]
inactive: all other assays above

Cc1[nH]c(=O)c(C#N)cc1-c1ccncc1
not listed: [3] | [14] | [15] | [16] | [17] | [18] | [19]
inactive: all other assays above

O=C(c1ccccc1)c1ccccc1O
not listed: [3] | [12] | [13] | [15] | [16] | [17]
inactive: all other assays above

CCCCC(CC)COC(=O)c1ccc(N(C)C)cc1 (configuration not stated)
24.5 µM (active) and inactive: [19]
inactive: [1] | [2] | [10] | [11] | [4] | [5] | [6] | [7] | [8] | [9]

COC(=O)c1ccccc1
inactive: [1] | [2] | [3] | [4] | [5] | [6] | [7] | [9]

C#C[C@]1(O)CC[C@H]2[C@@H]3CCc4cc(OC)ccc4[C@H]3CC[C@@]21C
active: [19] 27.3 µM and 23.7 µM
not listed: [3] | [12] | [13] | [15] | [16] | [17] | [18]
inactive: all other assays above

CC(C)=CCC/C(C)=C\CO
inactive: [1] | [2] | [3] | [4] | [5] | [6] | [7] | [9]

CCCCC(CC)COP(=O)(OCC(CC)CCCC)OCC(CC)CCCC (configuration not stated)
inactive: [1] | [2] | [4] | [5] | [6] | [7] | [8] | [19] | [9]

NNc1ccc(C(=O)O)cc1
active: [1] 49.5 µM | [11] 43.9 nM and 24.6 µM | [5] 32.1 µM and 4.53 µM
inactive: [2] | [10] | [4] | [6] | [7] | [9]

CCCc1c(OCCCCc2nn[nH]n2)ccc(C(C)=O)c1O
inactive: [2] | [4] | [5] | [6] | [7] | [8] | [9]
active: [1] 54.9 µM and 23.9 µM

COC(=O)Nc1nc2ccc(S(=O)c3ccccc3)cc2[nH]1 (configuration not stated)
inactive and 11.9 µM (active): [18]
inactive and 6.68 µM (active): [19]
inactive: [1] | [2] | [3] | [5] | [6] | [7] | [8] | [9] | [14]

CCCCC(CC)COCC1CO1 (configuration not stated)
not listed: [3] | [12] | [13] | [15] | [16] | [17]
inactive: all other assays above

S=C(NC1CCCCC1)NC1CCCCC1
inactive: [2] | [3] | [10] | [5] | [6] | [7] | [18]
active: [11] 9.5 µM and 9.69 µM | [4] 13.7 µM | [8] 13.4 µM and 8.63 µM | [14] 23.9 µM and 21.7 µM

Cc1c(C(N)=O)cc([N+](=O)[O-])cc1[N+](=O)[O-]
inactive: [1] | [2] | [4] | [5] | [6] | [7] | [8] | [9]

O=c1oc(=O)c2cc3c(=O)oc(=O)c3cc12
not listed: [1] | [12] | [13] | [15] | [16] | [17]
inactive: all other assays above

CCOC(=O)C(C#N)=C(c1ccccc1)c1ccccc1
active: [19] 3.86 µM and 3.76 µM
not listed: [1] | [12] | [13] | [15] | [16] | [17]
inactive: all other assays above

Nc1ccccc1N
inactive: [2] | [3] | [10] | [12] | [8] | [9]
active: [11] 1.25 µM and 1.72 µM | [5] 8.15 µM and 1.78 µM | [19] 24.3 µM

COC(C)COC(C)COC(C)CO (configuration not stated)
inactive: [2] | [4] | [5] | [6] | [7] | [8] | [19] | [9] | [14] | [18]

CC(=O)Oc1ccccc1C(=O)Nc1ncc([N+](=O)[O-])s1
active: [11] 140 nM and 188 nM | [4] 14 µM and 18.8 µM | [5] 1.29 µM and 3.09 µM | [6] 19.7 µM and 21.1 µM | [7] 24.8 µM and 23.7 µM | [19] 556 nM and 473 nM | [9] 15.7 µM and 23.7 µM
inactive: [2] | [10] | [8]
